# Laboratory results reported in PubChem BioAssay (NCATS).
# Inconclusive results are not listed. Activity calls are given as the source filed them. Unless noted, calls follow the shape of the dose curve; as a rule, active = well fitted curve in the direction sought with a large enough effect; inconclusive = small, poorly fitted or top-dose-only effect, or another doubt; inactive = no such curve, though single readings can be large; an effect the other way counts as inactive or inconclusive.
# Key:
# [1] = qHTS drug screen for cell cycle checkpoint inhibitors in PARPi-resistant BRCA-mutant ovarian cancer cell lines. (AID 1963452; calls by dose curve); conditions: PEO1/OlaR viability, CellTiter-Glo luminescence, 96 h, stronger effect = lower value
# Procedure, shortened: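 PEO1, PEO4 and PEO1/OlaR ovarian cancer cells, 600 per well, exposed 96 h at 37C to a dilution series. Viability read by CellTiter-Glo luminescence, normalized to DMSO and empty wells; activity summarized as Z-AUC.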
# [2] = qHTS for identification of novel therapeutic agents for treatment of microphthalmiaassociated transcription factor (MiT) renal cell carcinoma (RCC) (AID 1963991; calls by dose curve; also: potency is read from the fitted curve at half-maximal effect); conditions: CellTiter-Glo, 48 h; for z-score: stronger effect = lower value
# Procedure, shortened: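 Three TFE3-fusion RCC lines (UOK109, UOK124, UOK145), 500 cells/well in complete medium, were treated with MIPE 4.0 compounds for 48 hours at 37 C. Viability was by CellTiter-Glo luminescence, normalized to DMSO (100%) and empty wells (0%); curves fitted over 11 concentrations.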
# [3] = qHTS profiling for inhibitors of Plasmodium falciparum proliferation (AID 504749); also: potency is read from the fitted curve at half-maximal effect;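 as to activity, negative = inhibition: 0% = DMSO vehicle and full inhibition = artemisinin control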; as to all read-outs here: nearly all actives have a fitted effect of over 60% in size; conditions: P. falciparum in erythrocytes, SYBR Green DNA, 72 h; for activity, negative = inhibition: at 28.7 µM (top of the series)
# Procedure, shortened: (§1)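 SYBR Green fluorescence of parasite DNA, read after lysis and overnight dark incubation, measured growth over 72 h in erythrocyte culture at 0.3% parasitemia and 2.5% hematocrit. Data normalised to DMSO and 0.29 uM artemisinin, with plate-drift correction.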
# 3D7 = experiment: as above; conditions: P. falciparum in erythrocytes, SYBR Green DNA, 72 h; series mostly up to 28.7 µM
# Procedure, shortened: as §1
# 7G8 = experiment: as above; conditions: P. falciparum in erythrocytes, SYBR Green DNA, 72 h; series mostly up to 28.7 µM
# Procedure, shortened: as §1
# AA1029 = experiment: as above; conditions: P. falciparum in erythrocytes, SYBR Green DNA, 72 h; series mostly up to 28.7 µM
# Procedure, shortened: as §1
# AS120 = experiment: as above; conditions: P. falciparum in erythrocytes, SYBR Green DNA, 72 h; series mostly up to 28.7 µM
# Procedure, shortened: as §1
# ATS189 = experiment: as above; conditions: P. falciparum in erythrocytes, SYBR Green DNA, 72 h; series mostly up to 28.7 µM
# Procedure, shortened: as §1
# ATS95 = experiment: as above; conditions: P. falciparum in erythrocytes, SYBR Green DNA, 72 h; series mostly up to 28.7 µM
# Procedure, shortened: as §1
# C2A = experiment: as above; conditions: P. falciparum in erythrocytes, SYBR Green DNA, 72 h; series mostly up to 28.7 µM
# Procedure, shortened: as §1
# CP185 = experiment: as above; conditions: P. falciparum in erythrocytes, SYBR Green DNA, 72 h; series mostly up to 28.7 µM
# Procedure, shortened: as §1
# CP191 = experiment: as above; conditions: P. falciparum in erythrocytes, SYBR Green DNA, 72 h; series mostly up to 28.7 µM
# Procedure, shortened: as §1
# CP192 = experiment: as above; conditions: P. falciparum in erythrocytes, SYBR Green DNA, 72 h; series mostly up to 28.7 µM
# Procedure, shortened: as §1
# [4] = KB-3-1 P-gp reporter qHTS against the NCATS DSHEA and TCM libraries (AID 1919975); conditions: KB-3-1 parental cells, CellTiter-Glo luminescence viability, 72 h; series mostly up to 26.1 µM; also: 0% is about no effect
# Procedure, shortened: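 KB-3-1 parental line, 1536-well qHTS: cells seeded, ~4 h attachment, pintool compound addition, ~72 h at 37C, then CellTiter-Glo, 30 min RT, luminescence. Concentration-response format.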
# [5] = biological target: Cytochrome P450 1A2 (Homo sapiens) (UniProt P05177); experiment: qHTS for inhibitors of CYPIA2 against the NCATS DSHEA and TCM libraries (AID 1919976); conditions: recombinant CYP1A2 enzyme activity, luminescence; series mostly up to 37 µM; also: % is scaled to controls: 0 for no effect and ±100 for the full control effect
# Chain of Cytochrome P450 1A2 (Homo sapiens) (P05177 whole entry, looked up): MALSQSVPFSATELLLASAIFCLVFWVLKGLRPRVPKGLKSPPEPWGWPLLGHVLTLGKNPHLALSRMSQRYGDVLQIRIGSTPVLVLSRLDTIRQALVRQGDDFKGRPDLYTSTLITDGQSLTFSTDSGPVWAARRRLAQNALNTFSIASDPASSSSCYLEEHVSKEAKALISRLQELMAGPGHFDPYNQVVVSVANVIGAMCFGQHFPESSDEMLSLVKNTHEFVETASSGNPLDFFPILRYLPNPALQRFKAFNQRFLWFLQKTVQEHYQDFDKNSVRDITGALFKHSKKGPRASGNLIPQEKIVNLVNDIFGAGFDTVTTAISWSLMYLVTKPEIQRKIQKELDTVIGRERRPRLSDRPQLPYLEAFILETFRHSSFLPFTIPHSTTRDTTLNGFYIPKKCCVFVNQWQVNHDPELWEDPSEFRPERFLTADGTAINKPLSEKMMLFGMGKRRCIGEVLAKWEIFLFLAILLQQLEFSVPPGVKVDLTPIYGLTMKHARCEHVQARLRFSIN
# Procedure, shortened: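 Reaction started with 1x NADPH regeneration solution and run 30-45 min, room temperature, protected from light, after compounds sat 15 min with CYP1A2 and pro-luciferin substrate. P450-Glo detection gave luminescence; furafylline served as control.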
# [6] = qHTS Counterscreen for compound interference against the NCATS DSHEA and TCM libraries (AID 1919978); conditions: firefly luciferase detection reagent interference, luminescence;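 also: compounds preincubated with 1 µM D-luciferin or buffer before detection reagent; % of control where 0% means no effect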
# Procedure, shortened: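 Compounds, titrated from 19.5 nM to 39.8 uM final, were pinned onto 1 uM D-luciferin or plain 100 mM potassium phosphate. After 15 min at room temperature, luciferin detection reagent was added for 30 min before the luminescence read.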
# [7] = Dual reporter qHTS for agonist of Pregnane X Receptor (hPXR) against the NCATS DSHEA and TCM libraries: Fluorescence readout (AID 1920058); conditions: PXR dual reporter cells; series mostly up to 40 µM; also: 0% is about no effect
# Procedure, shortened: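 Viability readout (CellTiter-Fluor, 405/540 nm, 1 h) from agonist-mode PXR dual reporter in hPXR-Luc HepG2 cells. Substances ~24 h, 37 °C, 5% CO2; rifampicin reference, tetraoctyl ammonium bromide cytotoxic control.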
# [8] = biological target: Nuclear receptor subfamily 1 group I member 2 (Homo sapiens) (UniProt O75469); experiment: Dual reporter qHTS for agonist of Pregnane X Receptor (hPXR) against the NCATS DSHEA and TCM libraries: Luminescence readout (AID 1920059); conditions: hPXR dual reporter cells, luciferase luminescence agonist; series mostly up to 40 µM; also: 0% is about no effect
# Chain of Nuclear receptor subfamily 1 group I member 2 (Homo sapiens) (O75469 whole entry, looked up): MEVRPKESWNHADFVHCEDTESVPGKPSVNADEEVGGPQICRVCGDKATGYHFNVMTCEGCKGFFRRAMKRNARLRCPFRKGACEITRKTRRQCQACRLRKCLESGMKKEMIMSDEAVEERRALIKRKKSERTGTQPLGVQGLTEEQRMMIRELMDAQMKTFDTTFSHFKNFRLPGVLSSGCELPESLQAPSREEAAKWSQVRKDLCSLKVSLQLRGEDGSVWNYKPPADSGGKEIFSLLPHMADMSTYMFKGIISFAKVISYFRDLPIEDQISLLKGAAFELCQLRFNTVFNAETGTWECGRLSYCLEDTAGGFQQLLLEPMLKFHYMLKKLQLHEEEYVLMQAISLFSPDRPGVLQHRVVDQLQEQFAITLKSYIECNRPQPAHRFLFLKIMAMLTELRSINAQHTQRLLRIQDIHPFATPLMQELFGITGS
# Procedure, shortened: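 Luminescent PXR reporter read (ONE-Glo) after a CellTiter-Fluor viability read, following 24 h, 37C treatment of HepG2 cells stably carrying hPXR-Luc.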
# [9] = biological target: Nuclear receptor subfamily 1 group I member 2 (Homo sapiens) (UniProt O75469); experiment: Dual reporter qHTS for antagonist of Pregnane X Receptor (hPXR) against the NCATS DSHEA and TCM libraries: Luminescence Readout (AID 1920060); conditions: hPXR dual reporter cells, luciferase luminescence, antagonist mode; series mostly up to 40 µM;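 also: HepG2 cells carrying hPXR luciferase reporter stimulated with rifampicin at 2 µM; 0% is about no effect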
# Procedure, shortened: (§2)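 hPXR-Luc HepG2 cells exposed 24 h at 37 C to compounds with 2 uM rifampicin in antagonist mode; luciferase luminescence measured by ONE-Glo, with CellTiter-Fluor viability read beforehand.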
# [10] = Dual reporter qHTS for antagonist of Pregnane X Receptor (hPXR) against the NCATS DSHEA and TCM libraries: Fluorescence Readout (AID 1920061); conditions: PXR dual reporter cells, antagonist mode; series mostly up to 40 µM; also: 0% is about no effect
# Procedure, shortened: as §2
# [11] = measured here: PEO1 parental Z-AUC
# [12] = TFE3-RCC UOK109 viability, measured here: UOK109 Z-AUC
# [13] = TFE3-RCC viability, measured here: UOK124 Z-AUC
# [14] = TFE3-RCC viability, measured here: UOK145 Z-AUC
compound,measurement,setting,value
NCCS(=O)(=O)O,Z-AUC,[1],1.22 (inactive)
same,Z-AUC,[1]; [11],0.571
same,Z-AUC,[1]; measured here: PEO4 Z-AUC,0.568
same,z-score,[2]; [12],0.929
same,z-score,[2]; [13],0.854
same,z-score,[2]; [14],0.716
same,"activity, negative = inhibition",[3]; parasite line A,5.98% (inactive)
same,"activity, negative = inhibition",[3]; parasite line B,-25.3% (inactive)
same,Potency,3D7,inactive
same,Potency,7G8,inactive
same,Potency,AA1029,inactive
same,Potency,AS120,inactive
same,Potency,ATS189,inactive
same,Potency,ATS95,inactive
same,Potency,C2A,inactive
same,Potency,CP185,inactive
same,Potency,CP191,inactive
same,Potency,CP192,inactive
CCN1CCCC1CNC(=O)c1cc(S(=O)(=O)CC)c(N)cc1OC (centres undefined),Z-AUC,[1],1.05 (inactive)
same,Z-AUC,[1]; [11],0.594
same,Z-AUC,[1]; measured here: PEO4 Z-AUC,0.466
same,z-score,[2]; [12],0.976
same,z-score,[2]; [13],0.754
same,z-score,[2]; [14],0.815
CC(=O)OCC(CCn1cnc2cnc(N)nc21)COC(C)=O,Z-AUC,[1],1.18 (inactive)
same,Z-AUC,[1]; [11],1.12
same,Z-AUC,[1]; measured here: PEO4 Z-AUC,1.62
same,z-score,[2]; [12],0.583
same,z-score,[2]; [13],0.498
same,z-score,[2]; [14],1.13
same,"activity, negative = inhibition",[3]; parasite line A,-2.23% (inactive)
same,"activity, negative = inhibition",[3]; parasite line B,0.392% (inactive)
same,Potency,3D7,inactive
same,Potency,7G8,inactive
same,Potency,AA1029,inactive
same,Potency,AS120,inactive
same,Potency,ATS189,inactive
same,Potency,ATS95,inactive
same,Potency,C2A,inactive
same,Potency,CP185,inactive
same,Potency,CP191,inactive
same,Potency,CP192,inactive
CC1COc2c(N3CCN(C)CC3)c(F)cc3c(=O)c(C(=O)O)cn1c23 (centres undefined),Z-AUC,[1],-0.369 (inactive)
same,Z-AUC,[1]; [11],0.841
same,Z-AUC,[1]; measured here: PEO4 Z-AUC,-0.196
Cn1c(=O)c2c(ncn2C)n(C)c1=O,outcome,[4],inactive
same,outcome,[5],inactive
same,max response,[6],2.12% (inactive)
same,outcome,[7],inactive
same,outcome,[8],inactive
same,outcome,[9],inactive
same,outcome,[10],inactive
same,Z-AUC,[1],1.16 (inactive)
same,Z-AUC,[1]; [11],1.03
same,Z-AUC,[1]; measured here: PEO4 Z-AUC,1.21
same,z-score,[2]; [12],0.696
same,z-score,[2]; [13],0.536
same,z-score,[2]; [14],0.729
same,"activity, negative = inhibition",[3]; parasite line A,6.06% (inactive)
same,"activity, negative = inhibition",[3]; parasite line B,8.5% (inactive)
same,Potency,3D7,inactive
same,Potency,AA1029,inactive
same,Potency,AS120,inactive
same,Potency,ATS189,inactive
same,Potency,ATS95,inactive
same,Potency,C2A,inactive
same,Potency,CP185,inactive
same,Potency,CP191,inactive
same,Potency,CP192,inactive
CC[C@@]1(O)C(=O)OCc2c1cc1n(c2=O)Cc2cc3c(CN(C)C)c(O)ccc3nc2-1,Z-AUC,[1],-0.723 (inactive)
same,Z-AUC,[1]; [11],-1.25
same,Z-AUC,[1]; measured here: PEO4 Z-AUC,-0.128
same,Potency,"[2]; TFE3-RCC UOK109 viability, active = Z-AUC below -0.8 in all three lines",5.9 µM (active)
same,z-score,[2]; [12],-0.963
same,z-score,[2]; [13],-2.75
same,z-score,[2]; [14],-1.63
same,Potency,[3]; parasite line A,3.55 µM (active)
same,Potency,[3]; parasite line B,7.08 µM (active)
same,Potency,3D7,5.62 µM (active)
same,Potency,AA1029,7.08 µM (active)
same,Potency,AS120,3.55 µM (active)
same,Potency,ATS95,3.16 µM (active)
same,Potency,C2A,8.91 µM (active)
same,Potency,CP191,8.91 µM (active)
COc1ccc(C2CNC(=O)C2)cc1OC1CCCC1 (centres undefined),Z-AUC,[1],-0.000894 (inactive)
same,Z-AUC,[1]; [11],0.813
same,Z-AUC,[1]; measured here: PEO4 Z-AUC,0.981
same,z-score,[2]; [12],0.4
same,z-score,[2]; [13],0.743
same,z-score,[2]; [14],0.539
COc1ccccc1OCC(O)CN1CCN(CC(=O)Nc2c(C)cccc2C)CC1 (centres undefined),Z-AUC,[1],-0.161 (inactive)
same,Z-AUC,[1]; [11],0.571
same,Z-AUC,[1]; measured here: PEO4 Z-AUC,0.54
same,z-score,[2]; [12],0.18
same,z-score,[2]; [13],0.373
same,z-score,[2]; [14],-0.0249
same,"activity, negative = inhibition",[3]; parasite line A,2.52% (inactive)
same,"activity, negative = inhibition",[3]; parasite line B,-6.5% (inactive)
same,Potency,3D7,inactive
same,Potency,7G8,inactive
same,Potency,AA1029,inactive
same,Potency,AS120,inactive
same,Potency,ATS189,inactive
same,Potency,ATS95,inactive
same,Potency,C2A,inactive
same,Potency,CP185,inactive
same,Potency,CP191,inactive
same,Potency,CP192,inactive
COc1ccc2c(c1)c(CC(=O)O)c(C)n2C(=O)c1ccc(Cl)cc1,Z-AUC,[1],0.8 (inactive)
same,Z-AUC,[1]; [11],0.391
same,Z-AUC,[1]; measured here: PEO4 Z-AUC,0.536
OCCN(CCO)c1nc(N2CCCCC2)c2nc(N(CCO)CCO)nc(N3CCCCC3)c2n1,Z-AUC,[1],1 (inactive)
same,Z-AUC,[1]; [11],0.552
same,Z-AUC,[1]; measured here: PEO4 Z-AUC,0.489
